{
  "source": "PubChem BioAssay AID2685",
  "about": "(National Center for Advancing Translational Sciences (NCATS), 2010)",
  "note": "About 2,100 (0.66%) of roughly 320,000 compounds were called active. Roughly 53% stayed inconclusive and do not appear here. The call rests on the fitted dose curve; in most records, active means well fitted inhibition curve with a large enough effect in the signal ratio, with a control signal flat (not every such curve was filed as active); inconclusive means small, poorly fitted or top-dose-only effect, or effect the other way, or a change in a side signal; inactive means flat fitted curve, though single readings scatter; the % refers to the signal ratio. Shown is part of a subset that was picked to be rich in actives. Potency means the concentration at half of the fitted maximal effect.",
  "data": [
    {"experiment": "qHTS Assay for Lipid Storage Modulators in Drosophila S3 Cells;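 on cell number change: cells counted by Cell Tracker Red CMTPX staining in the red channel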", "details": "BODIPY lipid droplet fluorescence, 18-24 h, cells fed with added oleic acid; cell number change: measured here: cell count max response; series mostly up to 46.1 µM", "how_it_was_run": "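Laser-scanning cytometry quantifies lipid droplet accumulation (500–530 nm total intensity; droplet/cell object ratio) in oleic acid-fed (400 uM added) Drosophila S3 cells treated with a concentration series. 20 uM Triacsin C defined 100% inhibition.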", "units": {"cell number change": "%"}, "values": [
      {"smiles": "CCOC(=O)C1=C(C)NC2=C(C(=O)c3ccccc32)C1c1cccc2ccccc12", "note": "(configuration not stated)", "Potency": "16.4 µM (active)", "cell number change": -15.2},
      {"smiles": "CCOc1ccc(Br)cc1S(=O)(=O)NCc1ccncc1", "Potency": "inactive", "cell number change": 3.33},
      {"smiles": "COc1cc(NC(=O)c2ccccc2Cl)ccc1NC(=O)c1cccs1", "Potency": "inactive", "cell number change": 16.4},
      {"smiles": "COC(=O)Cc1cc(=O)n2[nH]c(C)c(-c3ccccc3)c2n1", "Potency": "inactive", "cell number change": -1.66},
      {"smiles": "CCOc1cccc(/C(O)=C2/C(=O)C(=O)N(CCOC)C2c2ccco2)c1", "note": "(configuration not stated)", "Potency": "inactive", "cell number change": 3.12},
      {"smiles": "Cc1ccc(N2CC(C(=O)NCCS(=O)(=O)N3CCN(c4ccc(F)cc4)CC3)CC2=O)cc1", "note": "(configuration not stated)", "Potency": "2.06 µM (active)", "cell number change": -2.39},
      {"smiles": "Cc1ccc(S(=O)(=O)N2CCN(C(=O)CNC(=O)c3sc4ccccc4c3Cl)CC2)cc1", "Potency": "inactive"},
      {"smiles": "CN(C)C(=O)c1cc(C(=O)c2c(F)cccc2F)c[nH]1", "Potency": "inactive", "cell number change": -8.76},
      {"smiles": "CCn1nc(NS(=O)(=O)c2ccc([N+](=O)[O-])cc2)c2cc3cccc(C)c3nc21", "Potency": "1.46 µM (active)", "cell number change": -19.5},
      {"smiles": "CCOC(=O)[C@H]1[C@H]2COc3ccc(C)cc3[C@@H]2N2C(=O)c3cc(F)ccc3NC(=O)[C@@]12C", "Potency": "inactive", "cell number change": -22.1},
      {"smiles": "C/C(=N\\Nc1cc(N2CCOCC2)nc(C)n1)c1ccc(F)cc1", "Potency": "inactive", "cell number change": -23.7},
      {"smiles": "Cc1ccc(C2C(C#N)=C(N)N(c3ncn[nH]3)C3=C2C(=O)CC(C)(C)C3)cc1", "note": "(configuration not stated)", "Potency": "inactive"},
      {"smiles": "COc1ccccc1-c1nc(S(=O)(=O)c2ccccc2)c(N2CCOCC2)o1", "Potency": "inactive", "cell number change": 5.82},
      {"smiles": "O=C(Cn1nnc2ccccc21)c1ccc([N+](=O)[O-])cc1", "Potency": "inactive", "cell number change": 9.12},
      {"smiles": "O=C(c1cc2n(n1)C(C(F)(F)F)CC(c1ccc(Cl)cc1)N2)N1CCCC1", "note": "(configuration not stated)", "Potency": "inactive"},
      {"smiles": "CCc1nnc(NC(=O)CSc2nccn2-c2cccc(C)c2)s1", "Potency": "inactive", "cell number change": 0.532},
      {"smiles": "CCCOC(=O)Cn1c(=O)c2cc3c(=O)n(CC(=O)OCCC)c(=O)c3cc2c1=O", "Potency": "inactive", "cell number change": -10.2},
      {"smiles": "COc1ccc(OC)c(NC(=O)c2cc(-c3ccc(C)cc3O)n[nH]2)c1", "Potency": "inactive", "cell number change": 2.51},
      {"smiles": "COC(=O)c1ccc(-c2noc(CN3C[C@H]4CC[C@H]3C4)n2)cc1", "Potency": "inactive", "cell number change": -0.0392},
      {"smiles": "O=C(O)c1ccc(OCCn2ccnc2)cc1", "Potency": "inactive", "cell number change": 11.3},
      {"smiles": "CN(Cc1c(F)cccc1Cl)C(=O)CNC(=O)c1cccs1", "Potency": "inactive", "cell number change": -5.78},
      {"smiles": "Cc1ccc(S(=O)(=O)C(CCC(=O)N2CCOCC2)S(=O)(=O)c2ccc(C)cc2)cc1", "Potency": "inactive", "cell number change": -12.5},
      {"smiles": "CCOc1ccccc1NC(=O)CSc1n[nH]c(N)n1", "Potency": "inactive", "cell number change": 13.9},
      {"smiles": "Cc1cc(NC(=O)CCC(=O)N(CC(=O)NCC2CCCO2)c2ccc(Cl)c(Cl)c2)no1", "note": "(configuration not stated)", "Potency": "inactive", "cell number change": 10.4},
      {"smiles": "O=C(CCN1CCCCC1)Nc1cccc(Cl)c1", "Potency": "25.9 µM (active)", "cell number change": -28.1},
      {"smiles": "CC1(C)N=C(/C=N/O)CN1O", "Potency": "6.51 µM (active)", "cell number change": 1.43},
      {"smiles": "COc1ccc(CCNC(=O)COc2nncc3ccccc23)cc1", "Potency": "inactive", "cell number change": -8.53},
      {"smiles": "O=C(CCC(=O)N(CC(=O)NC1CCCC1)Cc1ccccc1)Nc1nccs1", "Potency": "3.66 µM (active)", "cell number change": 6.76},
      {"smiles": "C/C(=N/NC(=O)c1ccncc1)c1ccccc1", "Potency": "inactive", "cell number change": -7.04},
      {"smiles": "COc1ccc(S(=O)(=O)CCC(=O)Nc2ccc(OC)cc2OC)cc1", "Potency": "inactive", "cell number change": -8.69},
      {"smiles": "CCOC(=O)CN1C(=O)C(O)(c2c(C)[nH]c3ccccc23)c2ccccc21", "note": "(configuration not stated)", "Potency": "inactive", "cell number change": 8.53},
      {"smiles": "COc1ccc(S(=O)(=O)N2CCC(C(=O)N[C@H](C(=O)N3CCCC3)C(C)C)CC2)cc1", "Potency": "inactive"},
      {"smiles": "CC(C)CC(c1nnnn1C1CCCC1)N1CCN(C(=O)c2ccco2)CC1", "note": "(configuration not stated)", "Potency": "inactive", "cell number change": -2.29},
      {"smiles": "O=C1C2C(C(=O)N1CCc1ccccc1)C1C=CC2C12CC2", "note": "(configuration not stated)", "Potency": "23.1 µM (active)", "cell number change": -11.6},
      {"smiles": "COc1ccc(C(=O)NC2CCCc3c2cnn3-c2cc(F)cc(F)c2)c(OC)c1OC", "note": "(configuration not stated)", "Potency": "inactive"},
      {"smiles": "CCOC(=O)CC1=NS(=O)(=O)c2ccccc2N1", "Potency": "inactive", "cell number change": 8.13},
      {"smiles": "O=[N+]([O-])c1cc(S(=O)(=O)N2CCCCCC2)ccc1F", "Potency": "14.6 µM (active)", "cell number change": -27.8},
      {"smiles": "CC(CNC(=O)CCCn1ncn2c(cc3occc32)c1=O)c1ccccc1", "note": "(configuration not stated)", "Potency": "inactive", "cell number change": 24},
      {"smiles": "O=C(COc1ccc([N+](=O)[O-])cc1)Nc1ccc(NC(=O)c2ccccc2)cc1", "Potency": "inactive", "cell number change": -8.36},
      {"smiles": "CC(=O)C(Sc1nnnn1-c1ccc(O)cc1)c1ccccc1", "note": "(configuration not stated)", "Potency": "inactive", "cell number change": 5.67},
      {"smiles": "COCCN(C(=O)COC(=O)/C(=C/c1ccccc1)NC(C)=O)c1c(N)n(Cc2ccccc2)c(=O)[nH]c1=O", "Potency": "inactive", "cell number change": -11.6},
      {"smiles": "COC(=O)C1=C(C)N=C2SC(C#N)=C(N)N2C1c1cccc(OC)c1", "note": "(configuration not stated)", "Potency": "inactive", "cell number change": -6.05},
      {"smiles": "O=C1c2cccc3cccc(c23)C(=O)N1CC1CCN(S(=O)(=O)c2ccc(F)cc2)CC1", "Potency": "inactive", "cell number change": 1.3},
      {"smiles": "Cc1onc(-c2ccccc2Cl)c1C(=O)NCCCc1ccccc1", "Potency": "inactive", "cell number change": -24},
      {"smiles": "CNC(=O)/C(=C\\c1cccc(Oc2ccccc2)c1)NC(=O)c1ccccc1", "Potency": "inactive", "cell number change": 2.1},
      {"smiles": "COc1ccc(N2CCN(CC(O)COc3cc(C)ccc3C)CC2)cc1", "note": "(configuration not stated)", "Potency": "inactive", "cell number change": -17}
    ]}
  ]
}
